# Results from PubChem BioAssay (EPA / NIEHS).
# Records with an inconclusive call do not appear. Activity calls are given as the source filed them. Rule for the calls, unless noted: active = hit-call score of the fitted dose curve at least 0.9, where 1 is the maximum; inactive = score below 0.9.
# How the values were obtained:
# [1] = read-out: Transforming Growth Factor (TGFB1), TGFB1 (gene 7040); test: LTEA_HepaRG_TGFB1: Life Technologies and Expression Analysis (LTEA) Assay for Transforming Growth Factor (TGFB1) Transporter using HepaRG (AID 2283533); settings: mRNA level, 48 h; actives raise or lower the signal
# Procedure, shortened: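 HepaRG, 48 h post-plating, switched to serum-free induction medium; chemicals 100 uM top, half-log, 8 pts, 0.5% DMSO, dup; 48 h exposure; RNA → Fluidigm TaqMan qRT-PCR; norm ACTB/GAPDH/POLR2A; bidirectional fit vs DMSO.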
# TIMP1, TIMP1 (gene 7076) = test: LTEA_HepaRG_TIMP1: Life Technologies and Expression Analysis (LTEA) Assay for TIMP1 using HepaRG (AID 2283534); settings: mRNA level, 48 h; actives raise or lower the signal;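 for outcome: TaqMan qRT-PCR signal normalized to ACTB GAPDH and POLR2A housekeeping genes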
# Procedure, shortened: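 Readout is TIMP1 mRNA level measured by qRT-PCR and normalized to three housekeeping genes. Human HepaRG cells were treated for 48 h in duplicate at eight concentrations up to 100 uM (0.5% DMSO); gain or loss fitted against DMSO.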
# [2] = read-out: Tumor necrosis factor receptor 1 (TNFRSF1A), TNFRSF1A (gene 7132); test: LTEA_HepaRG_TNFRSF1A: Life Technologies and Expression Analysis (LTEA) Assay for Tumor necrosis factor receptor 1 (TNFRSF1A) using HepaRG (AID 2283535); settings: mRNA level, 48 h; actives raise or lower the signal
# Procedure, shortened: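 Read-out is TNFRSF1A transcript level by TaqMan qRT-PCR, normalized to three housekeeping genes, scored as gain or loss of signal versus 0.5% DMSO. Human HepaRG cells received test chemicals for 48 h at up to 100 uM (half-log series).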
# [3] = read-out: Thyroid Hormone Responsive (THRSP), THRSP (gene 7069); test: LTEA_HepaRG_THRSP: Life Technologies and Expression Analysis (LTEA) Assay for Thyroid Hormone Responsive (THRSP) using HepaRG (AID 2283536); settings: mRNA level, 48 h; actives raise or lower the signal
# Procedure, shortened: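 THRSP transcript quantified by Fluidigm qRT-PCR against three housekeeping genes after 48 h chemical exposure of HepaRG cells in serum-free induction medium; eight-point half-log series, top 100 uM, 0.5% DMSO vehicle, duplicate wells.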
# [4] = read-out: UDP glucuronosyltransferase (UGT1A1), UGT1A1 (gene 54658); test: LTEA_HepaRG_UGT1A1: Life Technologies and Expression Analysis (LTEA) Assay for UDP glucuronosyltransferase (UGT1A1) using HepaRG (AID 2283538); settings: mRNA level, 48 h; actives raise or lower the signal
# Procedure, shortened: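 HepaRG, 48 h chemical exposure (top 100 uM, half-log 8-pt, 0.5% DMSO vehicle), duplicate wells; qRT-PCR (TaqMan, Fluidigm array) for UGT1A1 mRNA, housekeeping-normalized; bidirectional curve fit vs DMSO baseline.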
# [5] = read-out: UDP glucuronosyltransferase (UGT1A6), UGT1A6 (gene 54578); test: LTEA_HepaRG_UGT1A6: Life Technologies and Expression Analysis (LTEA) Assay for UDP glucuronosyltransferase (UGT1A6) using HepaRG (AID 2283539); settings: mRNA level, 48 h; actives raise or lower the signal
# Procedure, shortened: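 HepaRG, 48 h post-plating switch to serum-free induction medium; chemical 48 h, 100 uM top, half-log x8, duplicate, 0.5% DMSO. Phenobarbital 1mM induction control. UGT1A6 mRNA by TaqMan qRT-PCR; gain/loss fit vs DMSO.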
# [6] = read-out: X-box binding protein 1 (XBP1), XBP1 (gene 7494); test: LTEA_HepaRG_XBP1: Life Technologies and Expression Analysis (LTEA) Assay for X-box binding protein 1 (XBP1) using HepaRG (AID 2283540); settings: mRNA level, 48 h; actives raise or lower the signal
# Procedure, shortened: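 Transcript levels of XBP1, measured by qRT-PCR and normalised to three housekeeping genes, were fitted bidirectionally relative to 0.5% DMSO controls. Human HepaRG cells received eight-point half-log dilutions from 100 uM for 48 h.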
# [7] = LTEA_HepaRG_LDH_cytotoxicity: Cytotoxicity Assessment in the Life Technologies and Expression Analysis (LTEA) Assay (AID 2283563; active = hit-call score of the fitted dose curve at least 0.9, where 1 is the maximum;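 for AC50: LDH activity released into spent culture medium as a marker of cell death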)
# Procedure, shortened: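 Cells were thawed and plated for 48 h. Medium was then replaced with serum-free induction medium. Chemicals (8 half-log points, maximum 100 uM, 0.5% DMSO) were added in duplicate for 48 h, after which spent medium was assayed for LDH.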
# [8] = read-out: Cellular tumor antigen p53 (Homo sapiens) (UniProt P04637); test: LTEA_HepaRG_TP53: Life Technologies and Expression Analysis (LTEA) Assay for Tumor Protein P53 (TP53) using HepaRG (AID 2283537); settings: mRNA level, 48 h; actives raise or lower the signal
# Procedure, shortened: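 Read-out is TP53 transcript level by microfluidic qRT-PCR, normalised to three housekeeping genes and fitted bidirectionally against DMSO. Human HepaRG cells received compounds for 48 h, highest concentration 100 uM.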
# [9] = ATG_XTT_Cytotoxicity: Cytotoxicity Assessment in the Attagene TRANS-FACTORIAL HepG2 Assay (AID 2283584; active = hit-call score of the fitted dose curve at least 0.9, where 1 is the maximum)
# Procedure, shortened: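 Cells: human HepG2, transiently transfected with MRTU reporter constructs. Exposure 24 h. Readout: XTT, cell number. Baseline/neg ctrl DMSO; loss-of-signal scored.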
# Sequence of Cellular tumor antigen p53 (Homo sapiens) (P04637 whole entry, looked up): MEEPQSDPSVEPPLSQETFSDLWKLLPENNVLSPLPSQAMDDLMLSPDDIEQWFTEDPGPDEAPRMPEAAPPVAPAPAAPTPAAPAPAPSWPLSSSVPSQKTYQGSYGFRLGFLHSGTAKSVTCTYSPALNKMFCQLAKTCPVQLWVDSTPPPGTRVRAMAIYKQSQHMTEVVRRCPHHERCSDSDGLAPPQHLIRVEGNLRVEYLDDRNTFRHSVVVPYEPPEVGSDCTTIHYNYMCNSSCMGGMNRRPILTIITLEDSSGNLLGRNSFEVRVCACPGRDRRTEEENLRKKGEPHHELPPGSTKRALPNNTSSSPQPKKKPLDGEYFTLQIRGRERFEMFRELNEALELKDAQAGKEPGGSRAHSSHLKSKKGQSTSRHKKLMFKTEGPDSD
smiles,measurement,setting,value
CC(C)[C@H](C(=O)O[C@H](C#N)c1cccc(Oc2ccccc2)c1)c1ccc(Cl)cc1,outcome,[1],inactive
same,outcome,"TIMP1, TIMP1 (gene 7076)",inactive
same,outcome,[2],inactive
same,outcome,[3],inactive
same,AC50,[4],23.8 µM (active)
same,outcome,[5],inactive
same,outcome,[6],inactive
same,outcome,[7],inactive
CC1(C(=O)Nc2ccc(O)c(Cl)c2Cl)CCCCC1,outcome,[1],inactive
same,outcome,"TIMP1, TIMP1 (gene 7076)",inactive
same,outcome,[3],inactive
same,outcome,[8],inactive
same,outcome,[4],inactive
same,outcome,[5],inactive
same,outcome,[6],inactive
same,outcome,[7],inactive
COP(=O)(OC)OC(Br)C(Cl)(Cl)Br (configuration not stated),outcome,[1],inactive
same,outcome,"TIMP1, TIMP1 (gene 7076)",inactive
same,outcome,[2],inactive
same,outcome,[3],inactive
same,outcome,[4],inactive
same,outcome,[5],inactive
same,outcome,[7],inactive
CC(C)N(C(=O)SCC(Cl)=C(Cl)Cl)C(C)C,outcome,[1],inactive
same,outcome,"TIMP1, TIMP1 (gene 7076)",inactive
same,outcome,[2],inactive
same,outcome,[3],inactive
same,outcome,[4],inactive
same,outcome,[5],inactive
same,outcome,[6],inactive
same,outcome,[7],inactive
CCOP(=S)(OCC)OC(Cl)C(Cl)(Cl)Cl (configuration not stated),outcome,[1],inactive
same,outcome,"TIMP1, TIMP1 (gene 7076)",inactive
same,outcome,[2],inactive
same,outcome,[3],inactive
same,AC50,[4],30.7 µM (active)
same,outcome,[5],inactive
same,outcome,[6],inactive
same,outcome,[7],inactive
CN(C)C(=O)Nc1cccc(C(F)(F)F)c1,outcome,[1],inactive
same,AC50,"TIMP1, TIMP1 (gene 7076)",78.8 µM (active)
same,AC50,[2],81 µM (active)
same,outcome,[3],inactive
same,AC50,[4],1.22 µM (active)
same,outcome,[5],inactive
same,outcome,[6],inactive
same,outcome,[7],inactive
CCC(=O)Nc1ccc(Cl)c(Cl)c1,outcome,[1],inactive
same,outcome,"TIMP1, TIMP1 (gene 7076)",inactive
same,outcome,[2],inactive
same,outcome,[3],inactive
same,AC50,[4],26.7 µM (active)
same,outcome,[5],inactive
same,outcome,[6],inactive
same,outcome,[7],inactive
same,outcome,[9],inactive
CCOC(=O)CC(SP(=O)(OC)OC)C(=O)OCC (configuration not stated),outcome,[1],inactive
same,outcome,"TIMP1, TIMP1 (gene 7076)",inactive
same,outcome,[2],inactive
same,outcome,[3],inactive
same,outcome,[4],inactive
same,outcome,[5],inactive
same,outcome,[6],inactive
same,outcome,[7],inactive
CN(C)[C@@H]1C(=O)C(C(N)=O)=C(O)[C@@]2(O)C(=O)C3=C(O)c4c(O)cccc4[C@@](C)(O)[C@H]3[C@H](O)[C@@H]12,outcome,[1],inactive
same,outcome,"TIMP1, TIMP1 (gene 7076)",inactive
same,outcome,[2],inactive
same,outcome,[3],inactive
same,outcome,[4],inactive
same,outcome,[5],inactive
same,outcome,[6],inactive
same,outcome,[7],inactive
same,outcome,[9],inactive
FC(F)C(F)(F)OCC(Cn1cncn1)c1ccc(Cl)cc1Cl (configuration not stated),AC50,[1],28.8 µM (active)
same,outcome,"TIMP1, TIMP1 (gene 7076)",inactive
same,AC50,[2],49.8 µM (active)
same,AC50,[3],3.87 µM (active)
same,AC50,[4],38.1 µM (active)
same,AC50,[5],76.8 µM (active)
same,AC50,[6],86.9 µM (active)
same,AC50,[7],75.2 µM (active)
CCOP(=S)(OCC)Oc1ccc2c(C)c(Cl)c(=O)oc2c1,outcome,[1],inactive
same,outcome,"TIMP1, TIMP1 (gene 7076)",inactive
same,outcome,[2],inactive
same,AC50,[3],14.8 µM (active)
same,AC50,[4],3.4 µM (active)
same,outcome,[5],inactive
same,outcome,[6],inactive
same,outcome,[7],inactive
same,outcome,[9],inactive
COP(=O)(NC(C)=O)SC (configuration not stated),outcome,[1],inactive
same,outcome,"TIMP1, TIMP1 (gene 7076)",inactive
same,outcome,[3],inactive
same,outcome,[4],inactive
same,outcome,[5],inactive
same,outcome,[6],inactive
same,outcome,[7],inactive
Cc1ccn2nc(S(=O)(=O)Nc3c(F)cccc3F)nc2n1,outcome,[1],inactive
same,outcome,"TIMP1, TIMP1 (gene 7076)",inactive
same,outcome,[2],inactive
same,outcome,[3],inactive
same,outcome,[4],inactive
same,outcome,[5],inactive
same,outcome,[6],inactive
same,outcome,[7],inactive
C#CC(C)(C)NC(=O)c1cc(Cl)cc(Cl)c1,outcome,[1],inactive
same,outcome,"TIMP1, TIMP1 (gene 7076)",inactive
same,outcome,[2],inactive
same,outcome,[3],inactive
same,AC50,[4],13 µM (active)
same,outcome,[5],inactive
same,outcome,[6],inactive
same,outcome,[7],inactive
same,outcome,[9],inactive
CON=C(C(=O)OC)c1ccccc1CON=C(C)c1cccc(C(F)(F)F)c1,outcome,[1],inactive
same,outcome,"TIMP1, TIMP1 (gene 7076)",inactive
same,outcome,[2],inactive
same,AC50,[3],50 µM (active)
same,AC50,[4],6.06 µM (active)
same,outcome,[5],inactive
same,outcome,[6],inactive
same,outcome,[7],inactive
CCC(CC)Nc1c([N+](=O)[O-])cc(C)c(C)c1[N+](=O)[O-],outcome,[1],inactive
same,outcome,"TIMP1, TIMP1 (gene 7076)",inactive
same,outcome,[2],inactive
same,AC50,[3],36.7 µM (active)
same,AC50,[4],28.2 µM (active)
same,outcome,[5],inactive
same,outcome,[6],inactive
same,outcome,[7],inactive
same,outcome,[9],inactive
CCc1cccc(CC)c1N(COC)C(=O)CCl,outcome,[1],inactive
same,outcome,"TIMP1, TIMP1 (gene 7076)",inactive
same,outcome,[2],inactive
same,outcome,[3],inactive
same,AC50,[4],66.5 µM (active)
same,outcome,[5],inactive
same,outcome,[6],inactive
same,outcome,[7],inactive
COc1cccc(C(=O)NN(C(=O)c2cc(C)cc(C)c2)C(C)(C)C)c1C,outcome,[1],inactive
same,outcome,"TIMP1, TIMP1 (gene 7076)",inactive
same,outcome,[2],inactive
same,AC50,[3],12.2 µM (active)
same,AC50,[4],2.32 µM (active)
same,outcome,[5],inactive
same,outcome,[6],inactive
same,outcome,[7],inactive
